Results taken from the supplement of paper PMC11018630.
Counter-ions that a name gives are not always drawn. ± gives the standard deviation of the averaged measurements.

What follows are compounds tested on RDEB dermal fibroblasts EB119 (assay: day of extracellular matrix detachment from plate (days); higher = delayed detachment (less fibrotic matrix)). Conditions: compound concentration: 10 uM.
With `N=C(N)NN` [Aminoguanidine (hydrochloride)] the “day of extracellular matrix detachment from plate” value (“day” below) was 26.3 ± 1.1. With `CCN(C)C(=O)Oc1cccc([C@H](C)N(C)C)c1` [Rivastigmine] the “day” value was 30.3 ± 2.9. For `Cc1ccc(-n2nccn2)c(C(=O)N2CCN(c3nc4cc(Cl)ccc4o3)CC[C@H]2C)c1` [Suvorexant (MK-4305)], the “day” value was 25.
